KDM5B inh: inhibitors of human KDM5B histone demethylase. Potency, µM (top dose mostly 57.7 µM), usual class: inhibitors. 220,000 compounds, 2.6% hits. KDM5B demethylase, FDH-coupled NADH fluorescence (FDH is formaldehyde dehydrogenase). Q9UGL1. AID 1347165; active means well fitted inhibition curve with a large enough effect; further: nearly all actives have a fitted effect of over 70% in size
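Here, H3K4me3 peptide (12.5 µM in substrate mix) is demethylated by KDM5BΔAP, 200 nM final, after 10 min compound exposure. Formaldehyde product is coupled through FDH (0.25 U/mL in mix) to NADH fluorescence; 30-min ΔRFU feeds dose-response curves.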
Of the large screens only hits and unclear results are named; the others gave an inactive call. Shown is part of a subset that was picked to be rich in hits.

COc1ccc(NC(=O)c2nn(C(C)C)c(=O)c3ccccc23)cc1	none
COCCCNC(=O)c1c(C)noc1-c1cc(OC)cc(OC)c1	none
CC(C)NCc1ccc(-c2ccccc2)o1	none
O=C(Cn1ccn2nc(-c3ccccc3)c(CO)c2c1=O)Nc1cccc(F)c1	KDM5B inh 18µM
CCn1nc(C)c(-c2cc(C(=O)N3CCc4nc5cc(-c6ccccc6)[nH]n5c(=O)c4C3)no2)c1C	none
CC(C)CC(=O)NC1CCN(c2cnn(Cc3ccccc3)c(=O)c2)CC1	none
CCC(COC)NC(=O)c1c(C)noc1-c1cc(OC)c(OC)c(OC)c1 (stereo unspecified)	KDM5B inh 28µM
COC(=O)C1CCCN1S(=O)(=O)c1cc(Cl)ccc1Cl (stereo unspecified)	none
O=C(O)c1ccccc1C(=O)/C=C/c1cccs1	none
CCn1cc(CN2CCN(C(=O)c3ccco3)CC2)ccc1=O	none
Cc1noc(C)c1-c1cc2c(cc(-c3ccccc3)n2C)c(-c2cccnc2)n1	none
Brc1cccc(-c2nc(-c3cccnc3)no2)c1	none
COc1ccccc1CNC(=O)[C@@H]1Cc2c[nH]c3cccc(c23)[C@H](CC(C)C)N1	none
COc1cc(-c2onc(C)c2C(=O)NCc2ccc(F)cc2F)cc(OC)c1OC	none
O=C(/C=C/c1cccs1)N1CCC(Cc2ccccc2)CC1	none
O=C(c1ccccc1Cl)N1CCCC(c2nc3ccccc3o2)C1 (stereo unspecified)	none
CCCC/C(=N\NC(C)=O)c1ccccc1	none
Cc1[nH]c2ccc(C(=O)NCCN3CCN(C)CC3)cc2c1C	none
COc1ccc(-c2nn(C)c(=O)c3ccccc23)cc1NC(=O)c1ccc(C)cc1	none
O=C1[C@@H]2C[C@@H](CN2Cc2ccccc2)Oc2ccccc2N1CC1CC1	none
CO[C@@H]1COCC[C@H]1NC1CCN(c2ncc3ccc(F)cc3n2)CC1	KDM5B inh 28µM
O=C(NCC1CCN(c2cc(-c3ccccc3)[nH]n2)CC1)c1ccc(=O)[nH]c1	none
CC(Oc1ccc(Cl)cc1Cl)c1nc(-c2ccc(Br)o2)no1 (stereo unspecified)	none
Cn1c(=O)n(C)c2cc(S(=O)(=O)c3ccc(F)cc3)c(NC(=O)Cc3ccccc3Cl)cc21	none
CCCOc1nccnc1NC1CCN(C(=O)c2cccnc2)CC1	KDM5B inh 28µM
COc1ccc(C23CC4CC(CC(C(=O)N(C)Cc5ccc(OC)c(OC)c5)(C4)C2)C3)cc1	none
COc1ccc(CC(=O)NCc2nnc(SCC(=O)c3ccc(Cl)cc3Cl)n2C)cc1	none
O=C(O)C(c1c[nH]c2ccc(Cl)cc12)N1CCN(Cc2ccccn2)CC1 (stereo unspecified)	none
Cn1nccc1-c1ccc2ncn(-c3ccc(F)cc3F)c(=O)c2n1	KDM5B inh 40µM
O=C(c1ccncc1)N1CCN(C2CCNCC2)C(=O)C1	none
O=C(CCc1ccccc1)N1CCNc2cnc(Nc3cccc(C(F)(F)F)c3)nc2C1	KDM5B inh 25.1µM
Cc1ccc(C(=O)CC(Nc2ccc(Cl)cc2)c2ccccc2)cc1 (stereo unspecified)	none
CC(Sc1ncc(C(F)(F)F)cc1Cl)C(=O)Nc1ccccc1F (stereo unspecified)	none
Cc1cn2nc(C(=O)NCc3ccc(Cl)cc3)cc2c(N2CCCC2)n1	KDM5B inh 32µM
CCN(CC(=O)NCc1ccc(Cl)cc1)C(=O)Cn1nc(C(=O)O)c2ccccc2c1=O	none
CCOc1ccc(C(=O)NC2CCN(c3cc(-c4ccc(F)cc4)[nH]n3)CC2)cc1OCC	none
CN(C)c1cccc(C(=O)NNC(=O)c2ccc(Cl)cc2)c1	none
CN(C)C(=O)c1ccnc(-c2nnc3ccc(NCCN4CCOCC4)nn23)c1	KDM5B inh 35.5µM
CN1CC2(CCN(C(=O)c3cccnc3)CC2)CC1C(=O)N1CCOCC1 (stereo unspecified)	none
O=C(c1ccc(C(F)(F)F)cc1)N1CCC2(CC1)C(=NC1CCCCC1)NC(=O)N2c1cccnc1	none
Cc1ncsc1C(=O)N1CCNc2cnc(Nc3cccc(F)c3)nc2C1	none
CC(C)CNC(=O)c1cc(C2CC2)nc2c1c(C1CCNC1)nn2C (stereo unspecified)	KDM5B inh 89.1µM
O=C(NC1CC2CCC1C2)C1(c2ccccc2)CCC1 (stereo unspecified)	none
COc1ccccc1-n1cnnc1SCC(=O)NC(C)c1ccc(-c2ccccc2)cc1 (stereo unspecified)	none
COc1ccccc1CCC(=O)NC1CCN(c2cc(-c3ccccc3)[nH]n2)CC1	none
Cc1nc(CCN(C)c2nc(C3CCCC3)nc3c2cnn3C)no1	none
COC1CCN(CC(=O)Nc2cccc(C(=O)Nc3cccc(C(F)(F)F)c3)c2)CC1	none
O=C(Nc1c(-c2ccccc2)nc2ccccn12)c1cccc(F)c1	none
CC(=O)NCCNc1cc(C)c2ccc(Cl)cc2n1	KDM5B inh 25µM
COc1ccc(CC(=O)N2CCc3nc(-c4cccnc4)[nH]c3C2)cc1	none
N#CC1CCN(C(=O)C2CCc3nnc(-c4ccc(Cl)cc4Cl)n32)CC1 (stereo unspecified)	none
Cc1nc(-c2ccc(F)cc2)n(CC(=O)Nc2ccc(C(C)C)cc2)c(=O)c1CCO	none
Cc1ccc2nc(-c3ccc(NC(=O)C4CCC(C)(C(=O)O)C4(C)C)cc3)sc2c1 (stereo unspecified)	none
COc1ccc(CNC(=O)c2c[nH]c3ncccc23)cc1OC	none
CS(=O)(=O)c1ccc(-c2nc(C(=O)N3CCCC3)n3ccccc23)cc1	none

Compound activity (PubChem)
